MARV entry inh: blocks Marburg virus binding or cell entry | Marburg virus pseudotype entry/binding inhibition, cell-based | Potency, µM (highest dose often 49.2 µM), for inactives: at the highest dose activity change, negative = inhibition, usual class: inhibitors | 18,000 compounds, 6.5% hits
Lassa entry: Lassa virus entry inhibition; Lassa virus pseudotyped entry inhibition, cell-based qHTS; Potency, µM (top dose mostly 49.2 µM), for the others: at the top dose activity change, negative = inhibition, hits mostly inhibitors; 18,000 compounds, 4.1% hits
The depositor's hits bear a star; ? = inconclusive; · = no result given; + = active, no number; ! = repeats disagree; [ ] = remark or other dose. The list is not random: actives were taken first. Their share in the collection is about 8%. The call rests on the fitted dose curve; tested in HEK293 cells. On the % scale 0 is the no-effect control and ±100 the full control effect; potency means the concentration at half of the fitted maximal effect.

SMILES	MARV entry inh	Lassa entry
CCOC(=O)c1c(C)cc(OC)cc1O	3%	-8%
CCOC(=O)C1(C(=O)OCC)CC2=C(C=CC3=C(C=C2)CC(C(=O)OCC)(C(=O)OCC)C3)C1	6%[8.59 µM]	-21%[8.59 µM]
COc1cccc(C(=O)N(Cc2cc3cc4c(cc3nc2N(C)C)OCO4)CC2CCCO2)c1 (configuration not stated)	?	-2%
C[C@H]1CCCC=CC2C[C@H](O)C[C@@H]2[C@H](O)C=CC(=O)O1 (some centres not stated)	35µM*	?
CCCCCCCCNS(=O)(=O)CCNCc1ccc(OC)cc1	26%	32%
C=CCN1C[C@H](C(=O)N(CCCN(C)C)C(=O)NCC)C[C@@H]2c3cccc4[nH]cc(c34)C[C@H]21	7.9µM*	-12%
NC(=O)N/N=C/c1ccc(Oc2ccc(F)cc2)cc1	-6%	-3%
Oc1ccc2c3c1O[C@H]1c4[nH]c5ccccc5c4C[C@]4(O)[C@H](C2)N(CC2CC2)CC[C@@]314	22µM*	?
COc1cc(N2CCN(C(C)C)CC2)ccc1Nc1nc(Nc2cccc(F)c2C(=O)O)c2cc[nH]c2n1	-21%	-4%
COC(=O)C1=C(C)NC(C)=C(C(=O)OCCN(C)Cc2ccccc2)C1c1cccc([N+](=O)[O-])c1 (configuration not stated)	11µM*	25µM*!
O=C1C(Cl)=CC(=Nc2ccc(O)cc2)C=C1Cl	-8%	-15%
Cc1cccc(CNc2ncnc3ccc(-c4c(C)noc4C)cc23)c1	1%	7%
CC(C)C[C@@H]1COc2cccc(N3CCCCC3)c2S(=O)(=O)N1	27%	19%
C[C@@H]1CCCN1[C@@H]1C[S+](=O)([O-])N[C@@H]1COCc1ccccc1	14%	8%
CCN(CC)C(=O)N[C@H]1C[C@@H]2c3cccc4[nH]cc(c34)C[C@H]2N(C)C1	5%	-8%
CCN1CCN(C(=O)NC(C(=O)NC2C(=O)N3C2SC(C)(C)C3C(=O)O)c2ccccc2)C(=O)C1=O (configuration not stated)	6%	5%
Cc1ccc(C)c(CN2CCc3nnc(CNC(=O)c4cc(C)oc4C)n3CC2)c1	+	-4%
COc1ccc(-c2nc(-c3ccccc3)oc2NC(C)c2ccccc2)cc1 (configuration not stated)	-6%[8.59 µM]	41%[8.59 µM]
C[C@]1(OC(=O)/C=C\c2ccccc2)C[C@@H](O)[C@@]2(O)C=CO[C@@H](O[C@H]3O[C@@H](CO)[C@@H](O)[C@@H](O)[C@@H]3O)[C@H]21	-18%[17.8 µM]	-17%[17.8 µM]
CN(C)c1ccc(C(=C2C=CC(=[N+](C)C)C=C2)c2ccc(N(C)C)cc2)cc1	1.4µM*	1.8µM*
CCCN(CC)C(CC)C(=O)Nc1c(C)cccc1C (configuration not stated)	15%	-11%
CC(=O)O[C@H]1C[C@H](O[C@H]2[C@@H](O)C[C@H](O[C@H]3[C@@H](O)C[C@H](OC4CC[C@@]5(C)[C@H](CC[C@@H]6[C@@H]5CC[C@]5(C)[C@@H](C7=CC(=O)OC7)CC[C@]65O)C4)O[C@@H]3C)O[C@@H]2C)O[C@H](C)[C@H]1O[C@@H]1O[C@H](CO)[C@@H](O)[C@H](O)[C@H]1O (some centres not stated)	5.6µM*	25µM*
OC[C@H]1O[C@@H]2O[C@H]3[C@H](O)[C@@H](O)[C@@H](O[C@H]4[C@H](O)[C@@H](O)[C@@H](O[C@H]5[C@H](O)[C@@H](O)[C@@H](O[C@H]6[C@H](O)[C@@H](O)[C@@H](O[C@H]7[C@H](O)[C@@H](O)[C@@H](O[C@H]1[C@H](O)[C@H]2O)O[C@@H]7CO)O[C@@H]6CO)O[C@@H]5CO)O[C@@H]4CO)O[C@@H]3CO	-3%	-11%
CC[C@@H]1OC(=O)[C@H](C)[C@H](O[C@@H]2C[C@](C)(OC)[C@H](O)[C@H](C)O2)[C@H](C)[C@H](O[C@@H]2O[C@@H](C)C[C@@H](N(C)C)[C@@H]2O)[C@](C)(O)C[C@H](C)[C@@H]2N[C@H](COCCOC)O[C@H]([C@@H]2C)[C@]1(C)O	?	22%[17.8 µM]
COC(=O)C(=Cc1cc(Br)c(OC)c(Br)c1)C(=O)OC	?	-6%
SMILES	MARV entry inh	Lassa entry
Cc1nc2cc(NC(=O)[C@@H]3C[C@@H](Sc4ccccn4)CN3Cc3ccccc3)ccc2s1	45%	24%
N#Cc1cccc(-c2nc(Nc3ccncc3)c3ccccc3n2)c1	?	7%
CN(C)c1ccc2nc3ccc(=[N+](C)C)cc-3sc2c1	3.5µM*	11µM*
CN(C)CCCN1c2ccccc2Sc2ccc(Cl)cc21	16µM*	?
CCC(C(=O)O)c1ccccc1 (configuration not stated)	-14%	-1%
c1ccc2nc3ccccc3cc2c1	?	-27%
Cc1nnc2n1-c1sc(CCC(=O)N3CCOCC3)cc1C(c1ccccc1Cl)=NC2	11%	-16%
CN1CCC[C@H]1c1cccnc1	6%	7%
O=S1(=O)c2ccc(Br)cc2N2CCC[C@@H]2CN1Cc1ccc(Cl)cc1	?	1%
COCc1c(C(=O)N2CCCCC2c2cccnc2)cnn1-c1ncc2c(n1)-c1ccccc1CCC2 (configuration not stated)	68%	?
O=C(/C=C/C=C/c1ccc2c(c1)OCO2)N1CCCCC1	39%	16%
CO[C@H]1C[C@@H]2CC[C@@H](C)[C@@](O)(O2)C(=O)C(=O)N2CCCC[C@H]2C(=O)O[C@H]([C@H](C)C[C@@H]2CC[C@@H](OCCO)[C@H](OC)C2)CC(=O)[C@H](C)/C=C(\C)[C@@H](O)[C@@H](OC)C(=O)[C@H](C)C[C@H](C)/C=C/C=C/C=C/1C	?	25µM*
